Compounds with a hit are over-represented: about 3.9% of the library has one in this group of screens.
Autofluor counter = flagged as autofluorescent in microsphere protease counterscreen; 360,000 tested, 3.1% active; AID 624483; fluorescence intensity (concentration not given with the values); compound autofluorescence counterscreen, microsphere flow cytometry; active compounds read high; in the data active = fluorescence intensity above about 16000; inconclusive = no clear call, values can overlap the other calls
CCHFV vOTU inh = CCHFV vOTU protease inhibitors, primary screen, biochemical, Pep-AMC substrate, fluorescence; inhibition, % at 11.5 µM; 370,000 tested, 0.55% active; in the data active = inhibition above about 30%; also: 0% = vehicle wells with enzyme and 100% = no enzyme wells
Anthrax LF inh2 = Bacillus anthracis LF protease inhibitors, primary screen, biochemical, multiplex microsphere, MLPCN library; AID 588501, 2011; multiplex microsphere protease cleavage assay; inhibition, % at 10 µM; Lethal factor (Bacillus anthracis), P15917; 360,000 tested, 0.12% active; also: plate controls were buffer without enzyme for full effect and enzyme alone for no effect
BoNT A protease = BoNT/A light chain protease inhibitors, primary screen, biochemical, flow cytometry, MLPCN library | multiplex microsphere protease substrate cleavage | inhibition, % at 10 µM | 360,000 tested, 0.17% active | AID 588499, 2011; also: plate controls were buffer without enzyme for full effect and enzyme alone for no effect
SARS 3CLpro inh = SARS-CoV 3CLpro protease inhibitors, primary screen, biochemical, quenched FRET; recombinant SARS-CoV 3CLpro, quenched FRET peptide cleavage; 290,000 tested, 0.14% active; Replicase polyprotein 1ab (Severe acute respiratory syndrome coronavirus), P0C6X7; inhibition, % at 6 µM; in the data active = inhibition above about 12%
BoNT-F LC inh = BoNT/F light chain protease inhibitors, primary screen, biochemical, flow cytometry, MLPCN library | Botulinum neurotoxin type F light chain protease (Clostridium botulinum) | Multiplex microsphere protease cleavage assay | inhibition, % at 10 µM | 360,000 tested, 0.22% active | AID 588497, 2011; in the data active = inhibition above about 35%, passing the limit was not always enough; inconclusive = no clear call, values can overlap the other calls; also: plate controls were buffer without enzyme for full effect and enzyme alone for no effect
An asterisk follows results filed as active; ? = inconclusive; / = no result shown. Rule as the data show it, unless noted: active = inhibition above about 30%; inconclusive = no clear call, values can overlap the other calls; inactive = below that.

SMILES | Autofluor counter | CCHFV vOTU inh | Anthrax LF inh2 | BoNT A protease | SARS 3CLpro inh | BoNT-F LC inh
CN(C(=O)COC(=O)COc1ccccc1F)C1CCS(=O)(=O)C1 (stereo not given) | 5902 | -11 | -12 | -4 | -9 | 38*
O=C(CSCc1ccccn1)Nc1ccccc1 | 2399 | 3 | -1 | -1 | 1 | -21
Cc1ccc(NC(=O)C2CCCN(c3nnc(-n4cccc4)s3)C2)c(C)c1 (stereo not given) | / | 2 | / | / | / | /
CN1CCN(c2ccc([N+](=O)[O-])cc2NC(=O)c2ccccc2)CC1 | 16981* | 0 | -4 | ? | -1 | -3
CCNC(=O)c1ccccc1SCC(=O)Nc1ccc(F)cc1 | 3272 | 2 | -3 | 0 | 2 | -2
CCC(C)(C)NC(=O)C1CCN(c2nc(C)cc(C)n2)CC1 | 16929* | 4 | -1 | -1 | -6 | -1
Nc1cccc(Oc2c(F)c(F)c(Oc3cccc(N)c3)c(F)c2F)c1 | 3904 | 1 | ? | 10 | 3 | 38*
O=C(Nc1ccc(-c2nc3ccccc3o2)cc1)c1ccc2c(c1)OCO2 | 16511* | 7 | -2 | 0 | 3 | 0
COc1ccccc1-n1cc(C(=O)NCC(=O)N2CCN(c3ccccc3)CC2)c2ccccc2c1=O | 24097* | 6 | 1 | -3 | 2 | -4
Cc1cccc(C)c1NC(=O)C(c1ccccc1)N1CCN(C)CC1 (stereo not given) | / | 2 | / | / | / | /
CCOC(=O)c1c(C)oc2c1c(C(c1ccccc1)N1CCOCC1)c(O)c1ccccc12 (stereo not given) | 19404* | -10 | -5 | ? | 7 | 6
O=C(CCc1ccccc1)Nc1ccnn1C1CCN(Cc2ncc[nH]2)CC1 | 5411 | 2 | 0 | 1 | 0 | -4
CC(CNC(=O)CCCn1c(=O)c2cccn2c2cccnc21)c1ccccc1 (stereo not given) | 3768 | 20 | 2 | 0 | / | -7
Cc1ccc(C)c(N2CCN(C(=O)c3cc4sccc4n3C)CC2)c1 | 22451* | 8 | -1 | ? | 4 | -11
C[C@@H]1CN([C@@H](C)CO)C(=O)c2cc(NC(=O)Nc3ccc(F)cc3)ccc2O[C@@H]1CN(C)Cc1ccc(Oc2ccccc2)cc1 | 3490 | 3 | 2 | 0 | / | 1
Cc1ccnc(NS(=O)(=O)c2ccc(NC(=O)Cc3cccs3)cc2)n1 | 21122* | / | -1 | ? | 0 | -2
COc1ccc(-c2c(C(=O)c3ccccc3)[nH]c(N)c2C(=O)NCCc2c[nH]c3ccccc23)cc1 | / | -4 | / | / | / | /
Cc1ccc2c(c1)N(CCC(=O)NCCN1CCOCC1)C(=O)CO2 | 20041* | -10 | 0 | -1 | 0 | -3
O=S(=O)(c1ccc2ccccc2c1)N1CCN(C2CCN(Cc3ccccc3)CC2)CC1 | 23769* | -5 | 0 | -1 | 3 | 0
Cc1cc(C)n(-c2ccn(Cc3ccc(Cl)cc3Cl)c(=O)n2)n1 | 23685* | -4 | -1 | -2 | -1 | -4
Cc1cccc(C)c1NC(=O)CSCCO | 7039 | 4 | -2 | 0 | -5 | -2
COc1cc(OC)cc(C(=O)NCC(=O)NCCN2C(=O)S/C(=C\c3ccc4c(c3)OCO4)C2=O)c1 | 3119 | 27 | -5 | 0 | / | -6
COc1ccc(C(C(=O)NC2CCCC2)N(C(=O)c2snc(-c3ccc(F)cc3)c2N)c2ccc(OC)cc2)cc1 (stereo not given) | 21490* | 2 | 0 | -1 | 2 | 0
Cc1[nH]c2ccccc2c1C(=O)CSc1n[nH]c(N)n1 | 4265 | -13 | 2 | 0 | 0 | 4
c1coc(CN(Cc2ccco2)c2ncnc3c2oc2ccccc23)c1 | 19845* | / | -3 | 1 | 1 | -1
SMILES | Autofluor counter | CCHFV vOTU inh | Anthrax LF inh2 | BoNT A protease | SARS 3CLpro inh | BoNT-F LC inh
O=C(c1ccc2c(c1)C(=O)N(Cc1ccco1)C2=O)N1CCOCC1 | 23883* | 4 | -1 | -5 | 0 | -5
CC1CCN(C(=O)c2ccc(NS(C)(=O)=O)cc2)CC1 | 19949* | -4 | 1 | ? | 1 | 0
C=CCc1cccc2cc(C(=O)NNC(=O)CC#N)c(=O)oc12 | 4747 | -9 | -4 | -1 | -2 | -9
CCOC(=O)C1CCCN(c2c(NCCCN(CC)c3ccccc3)c(=O)c2=O)C1 (stereo not given) | 24139* | 0 | 2 | 0 | -6 | -6
CCN(CC)c1ccc(/C=c2\sc3nnc(-c4ccccc4Cl)n3c2=O)cc1 | 9724 | 3 | 80* | 176* | -3 | 125*
Cn1cc(C(=O)C(=O)N2CCCCC2)c2ccccc21 | 3446 | 8 | -9 | -1 | / | -7
CC(=O)Nc1sc2c(c1C#N)CCCCC2 | 23128* | -4 | -9 | ? | -1 | -6
CCc1c(C)nc(SCC(=O)Nc2c(C)n(C)n(-c3ccccc3)c2=O)[nH]c1=O | 21804* | -7 | 0 | 4 | 4 | 5
CSc1nc2ccccc2n1C(=O)Oc1ccccc1 | 20058* | -3 | 1 | 2 | 5 | 6
COc1ccc(CN2CCC(N3CC(C)OC(C)C3)CC2)c(OC)c1OC (stereo not given) | 3793 | -2 | 7 | 1 | 7 | 4
CSCCC(NC(=O)c1ccccc1)C(=O)NCCc1ccc2c(c1)OCCO2 (stereo not given) | 2962 | 4 | 0 | 0 | / | -11
O=C(CN(Cc1cccs1)C(=O)CNS(=O)(=O)c1ccccc1)NCc1ccco1 | 2589 | 4 | 2 | 1 | 1 | 7
O=C(CCC(=O)OCC(=O)c1ccccc1)Nc1cccc2cccnc12 | 9177 | 15 | -3 | -1 | 0 | -11
COc1ccc(C(=O)N2CCCC(c3nc(-c4cccs4)no3)C2)cc1 (stereo not given) | 19734* | 4 | -4 | -2 | 3 | -2
CC(=O)NCC1CCCN(Cc2cn(-c3ccccc3F)nc2-c2cc(C)sc2C)C1 (stereo not given) | 4435 | -16 | -6 | -1 | 2 | -6
O=C(NNC(=O)c1cc(OCC(F)(F)F)ccc1OCC(F)(F)F)c1cccc(C(F)(F)F)c1 | 2889 | 18 | -2 | 0 | 4 | -2
Cc1nc(Nc2ccccc2)[nH]c(=O)c1CCC(C)C | 9772 | 5 | -9 | -1 | 5 | 11
O=C(CSc1nnc(C2CCCCC2)o1)Nc1ccccc1Cl | 3653 | -8 | 5 | -2 | -3 | 10
Cn1c(NCCCN2CCOCC2)nc2c1c(=O)n(Cc1ccc(Cl)cc1Cl)c(=O)n2C | 21423* | 0 | -8 | 2 | 3 | 0
CC(C)(C)c1nc(CN2CCOCC2)ccc1O | 21380* | 9 | -2 | 2 | -4 | 2
O=C(Nc1ccc(Cl)cc1)c1csc(-c2ccccc2)n1 | 16593* | -3 | -4 | -1 | 2 | -3
CCC1CCc2c(sc(NC(=O)c3cnccn3)c2C(N)=O)C1 (stereo not given) | 3942 | -7 | 11 | -6 | -1 | 9
CCOc1cccc(N2C(=O)CC(N3CCN(c4ccc(S(=O)(=O)CC)cc4)CC3)C2=O)c1 (stereo not given) | 22715* | -20 | -6 | 2 | -4 | 3
COc1ccc(S(=O)(=O)NCC2CCCN(Cc3cccnc3)C2)cc1 (stereo not given) | 3579 | 4 | -7 | 0 | 3 | -1

Bioassay records as filed in PubChem.
